Measurements taken from PubChem BioAssay AID686978 (National Center for Advancing Translational Sciences (NCATS), 2013).
The campaign covered roughly 420,000 compounds. About 64,000 (15%) were called active. Another 27% or so got no clear call; they are omitted. The list is a sample of the results. Values without a mark were called inactive. The call rests on the fitted dose curve; in most records, active means well fitted inhibition curve with a large enough effect; inconclusive means small, poorly fitted or top-dose-only effect; inactive means flat fitted curve, though single readings scatter.

Experiment: qHTS for Inhibitors of human tyrosyl-DNA phosphodiesterase 1 (TDP1): qHTS in cells in absence of CPT; further: nearly all actives have a fitted effect of over 55% in size
Conditions: DT40 Tdp1-/- hTDP1 cells, no CPT, ATP luminescence, 48 h; activity change, negative = growth inhibition: at 46.2 µM (top of the series)
Summary of the method: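 Growth of hTDP1-complemented DT40 Tdp1-knockout cells is measured by ATP luminescence after at least 48 hr compound exposure at 37 °C, with DMSO substituting for the 20 nM CPT used in the parallel screen.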
On the % scale 0 is the no-effect control and ±100 the full control effect; potency means the concentration at half of the fitted maximal effect.

SMILES	activity change, negative = growth inhibition [%]	Potency
CCc1nc2c(OCCC3CCCCC3)cccn2c1N(C)C(=O)c1ccco1	–	16.4 µM (active)
CC(C)(C)OC(=O)N/N=C/c1ccc(C(=O)O)cc1	-1.61	–
N#Cc1cccc(CSc2ncnc(N)n2)c1	-16.2	–
Nc1ccc2nn(-c3ccc(Cl)cc3)nc2c1	–	9.2 µM (active)
C/C(CCc1ccccc1)=N\NC(=O)c1ccc(CN2CCOCC2)cc1	0.0091	–
C=C1C(=O)OC2C1CCC(C)=CCCC1(C)OC21 (stereo unspecified)	–	3.26 µM (active)
COc1ccc(NC(=O)Cn2ncn3c(cc4ccccc43)c2=O)c(OC)c1OC	-14.5	–
O=C(NC(=O)c1ccccc1)Nc1ccccc1O	-5.92	–
CCC(=O)N(C)C(c1ccccc1Cl)c1nnnn1-c1c(C)cccc1C (stereo unspecified)	–	18.4 µM (active)
COc1ccccc1OC(C)C(=O)Nc1ccc(S(=O)(=O)Nc2nccs2)cc1 (stereo unspecified)	3.49	–
COc1ccc2nc(C)cc(Nc3cccc(C(=O)O)c3)c2c1	12.1	–
O=C(/C=C/c1ccccc1Cl)Nc1ccc(S(=O)(=O)Nc2ncccn2)cc1	-4.45	–
CC1(C)Cc2ccccc2-c2[nH]c(=S)[nH]c(=O)c21	12.1	–
COc1ccc(OCC(=O)NNC(=O)C2CCC2)cc1	-5.78	–
CC(=O)Oc1ccc2c(=O)oc(-c3ccc([N+](=O)[O-])cc3)nc2c1	-3.77	–
COc1cc(/C=N/N=C(\N)c2nonc2N)cc(OC)c1OC	-1.42	–

SMILES	activity change, negative = growth inhibition [%]	Potency
Cc1noc(C)c1C(=O)OC(C)C(=O)Nc1ccc2c(c1)OCO2 (stereo unspecified)	-20.5	–
Cc1ccc(NC(=O)c2nc(S(=O)(=O)Cc3cccc(C)c3)ncc2Cl)cc1	–	0.651 µM (active)
COc1ccc(CCNC(=O)COC(=O)C2CC2C)cc1 (stereo unspecified)	-13.2	–
CC1(C)Oc2ccc3ccc(=O)oc3c2/C(=N/O)C1=O	8.39	–
Cc1ccc(CNC(=O)CSc2nnc3c(n2)[nH]c2ccc(F)cc23)cc1	4.95	–
COC(=O)C[n+]1cccc2ccccc21	-21.6	–
CC1(c2cccc(N)c2)OCCO1	1.06	–
Cc1ccc(CCCOC(=O)C[N+]2(C)CCCC2)cc1	-12.4	–
NN=C(NN=Cc1ccccc1)c1ccccc1	–	20.6 µM (active)
O=C(COC(=O)c1ccco1)Nc1ccc(Cl)cn1	6.19	–
Cc1ccc(NC(=O)OCc2cncs2)cc1	-3.53	–
C=CC1C(OC2OC(CO)C(O)C(O)C2O)OC=C(C(=O)OC)C1CC1CC(=O)CC(CC(=O)CCc2ccc(O)cc2)O1 (stereo unspecified)	-16.7	–
Cc1ccc(C)c(S(=O)(=O)Nc2cc(C)on2)c1	24.7	–
CC1CCCC(NC(=O)c2cc(S(=O)(=O)N3CCCCC3)ccc2Cl)C1C (stereo unspecified)	–	25.9 µM (active)
COc1cc(C(=O)N2CCN(C3CCC(C)CC3)CC2)cc(OC)c1OC (stereo unspecified)	5.51	–
